Assay results: PubChem BioAssay (Tox21)
Where “and” joins values, the source holds several entries; their conditions need not be identical. Identical values can stand only once. Records with an inconclusive call do not appear. Entries that show only a call come without a potency. A structure can be active in one record and inactive in another. Calls of active or inactive are those of the source. Unless noted, calls follow the shape of the full dose curve.

Legend:
[1] = Nuclear factor erythroid 2-related factor 2/antioxidant responsive element (Nrf2/ARE) small molecule agonists: qHTS cell viability counter screen in human keratinocytes (AID 1919968; active = well fitted cell-killing curve with a large enough effect in the repeat runs; also: nearly all actives have a fitted effect of over 55% in size; also: potency is read from the fitted curve at half-maximal effect)
In short: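 Parallel cytotoxicity read: KeratinoSens HaCaT cells, compound treatment 23 h, viability by CellTiter-Fluor fluorescence 1 h post-reagent.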

[2] = Nuclear factor erythroid 2-related factor 2/antioxidant responsive element (Nrf2/ARE) small molecule agonists: luciferase reporter gene qHTS assay in human keratinocytes (AID 1919969); also: nearly all actives have a fitted effect of over 35% in size; also: potency is read from the fitted curve at half-maximal effect
[3] = molecular target: Gonadotropin-releasing hormone receptor (Homo sapiens) (UniProt P30968); assay: Human gonadotropin-releasing hormone receptor (GnRHR) small molecule agonists, calcium flux assay in GnRHR-HEK293 cells (AID 1920063); also: nearly all actives have a fitted effect of over 35% in size
In short: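 Calcium flux, agonist mode, human GnRHR stably integrated in HEK293; dye 1 h at 37 C before compound; Ex/Em=480/540 kinetic read, 3 min; 15 concentrations, triplicate.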

[4] = G protein-coupled receptor (GPCR) small molecule agonists, calcium flux assay: HEK293 wild type cell line counter screen (AID 1920065)
In short: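 Non-specific calcium responders were flagged by adding DMSO-dissolved compounds to dye-loaded cells and reading 480/540 nm fluorescence each second for 3 min; ATP served as positive control.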

[5] = p53 small molecule agonists, cell-based qHTS assay with human liver microsomes (AID 1963577)
In short: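 p53RE-bla cells, 4,000/well, compound added after 5 h, with human liver microsomes 0.5 mg/mL and NADPH 0.5 mg/mL final; 16 h at 37 C, then LiveBLAzer 2 h RT, fluorescence.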

[6] = p53 small molecule agonists, cell-based qHTS assay with rat liver microsomes (AID 1963578)
In short: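 p53RE-bla cells, 4,000/well, pre-incubated 5 h, then given compounds plus rat liver microsomes (0.5 mg/mL final) and NADPH (0.5 mg/mL final). Incubation 16 h at 37 C; beta-lactamase reporter read by LiveBLAzer fluorescence after 2 h at room temperature.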

[7] = p53 small molecule agonists, cell-based qHTS assay with human liver microsomes: qHTS cell viability counter screen (AID 1963579); also: nearly all actives have a fitted effect of over 45% in size
In short: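 p53RE-bla cells, 4,000/well, dosed 5 hours after plating, with human liver microsomes (0.5 mg/mL final) plus NADPH (0.5 mg/mL final), 16 hours at 37 C. Viability read as CellTiter-Glo luminescence after 30 min at room temperature.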

[8] = p53 small molecule agonists, cell-based qHTS assay with rat liver microsomes: qHTS cell viability counter screen (AID 1963580); also: nearly all actives have a fitted effect of over 45% in size
In short: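 After the beta-lactamase ratio was read, CellTiter-Glo was added to the same wells and luminescence measured at 30 min; cells had been treated 16 h at 37 C with compounds, rat liver microsomes and NADPH (0.5 mg/mL final each).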

[9] = p53 small molecule agonists, cell-based qHTS assay: qHTS cell viability counter screen (AID 1963581); also: nearly all actives have a fitted effect of over 45% in size
In short: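 Multiplexed with the reporter read, a CellTiter-Glo step (30 min, room temperature) gauges ATP-based viability of HCT-116 p53RE-bla cells after 16 h compound incubation at 37 C.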

[10] = molecular target: 5-hydroxytryptamine receptor 2A (Homo sapiens) (UniProt P28223); assay: 5-hydroxytryptamine receptor 2A (HTR2A) small molecule antagonists, cell-based qHTS assay (AID 1963586); also: nearly all actives have a fitted effect of over 45% in size
In short: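 CHO cells stably expressing human HTR2A were plated for 18 h at 37 C, then loaded with calcium dye for 1 h. Compounds were preincubated 5 min at room temperature before DOI (4 nM solution) was added. Kinetic fluorescence was read for 3 min.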

[11] = molecular target: 5-hydroxytryptamine receptor 2A (Homo sapiens) (UniProt P28223); assay: 5-hydroxytryptamine receptor 2A (HTR2A) small molecule agonists, cell-based qHTS assay (AID 1963587); also: nearly all actives have a fitted effect of over 30% in size
In short: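 CHO cells stably expressing human HTR2A, plated 18 h, loaded with calcium dye 1 h at 37 C. Agonist mode: compounds added and intracellular calcium fluorescence recorded kinetically for 2 min at 1 sec intervals.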

[12] = molecular target: Muscarinic acetylcholine receptor M1 (Homo sapiens) (UniProt P11229); assay: Cholinergic receptor muscarinic 1 (CHRM1) small molecule antagonists, cell-based qHTS assay (AID 1963588); also: nearly all actives have a fitted effect of over 40% in size
In short: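 Compounds were tested at 15 concentrations in three independent runs. Dye-loaded CHRM1-CHO cells were exposed 5 min at room temperature before stimulation by acetylcholine added at 50nM. Intracellular calcium was read kinetically on FDSS for 3 min.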

[13] = molecular target: Muscarinic acetylcholine receptor M1 (Homo sapiens) (UniProt P11229); assay: Cholinergic receptor muscarinic 1 (CHRM1) small molecule agonists, cell-based qHTS assay (AID 1963589); also: nearly all actives have a fitted effect of over 35% in size
In short: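 qHTS, 15-point titration, 3 independent runs: compounds pin-transferred onto dye-loaded CHRM1-CHO cells (human M1), calcium fluorescence followed every second to detect agonism.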

[14] = cAMP Responsive Elements (CRE) small molecule antagonists, cell-based qHTS assay (AID 1963591; active = well fitted inhibition curve with a large enough effect in the signal ratio in the repeat runs, not every such curve was filed as active; the % refers to the signal ratio)
In short: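 Fluorescence intensity from cleaved LiveBLAzer B/G substrate (2 h, room temperature) quantified CRE-bla activity in HEK 293T cells exposed 3 h to compound with 0.25 uM final NKH477.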

[15] = molecular target: Beta-2 adrenergic receptor (Homo sapiens) (UniProt P07550); assay: Adrenergic beta2 receptor (ADRB2) small molecule antagonists, cell-based qHTS assay (AID 1963592); also: series mostly up to about 92 µM; nearly all actives have a fitted effect of over 50% in size
In short: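 Assay format: CHO-ADRB2 cells, 18-20hr seeding at 37C/5% CO2, then compound plus 1nM isoproterenol agonist mix for 0.5hr RT. Homogeneous time-resolved fluorescence cAMP detection after 1hr, expressed as 665/615 nm ratio.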

[16] = molecular target: D(2) dopamine receptor (Homo sapiens) (UniProt P14416); assay: Dopamine D2 receptor (DRD2) small molecule agonists, cell-based qHTS assay (AID 1963594); also: nearly all actives have a fitted effect of over 35% in size
In short: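 HEK293 cells stably expressing human DRD2, pre-treated with PDE inhibitor Ro20-1724 (0.1 mM final) and compound 10 min at room temperature, then stimulated with NKH477 (200nM […]) for 30 min. cAMP read by HTRF (665/620 nm).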

[17] = molecular target: D(2) dopamine receptor (Homo sapiens) (UniProt P14416); assay: Dopamine D2 receptor (DRD2) small molecule antagonists, cell-based qHTS assay (AID 1963595; active = well fitted inhibition curve with a large enough effect in the signal ratio in the repeat runs, with a control signal flat; the % refers to the signal ratio)
In short: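 Readout: HTRF cAMP, cAMP-d2 competing with cellular cAMP for anti-cAMP cryptate, read after 1 h. Cells: DRD2-HEK293. Conditions: 0.1 mM Ro20-1724, 12 nM quinpirole, 200 nM NKH477, 30 min RT.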

[18] = p53 small molecule agonists, cell-based qHTS assay (AID 1963582; active = well fitted activation curve with a large enough effect in the signal ratio in the repeat runs, not every such curve was filed as active; the % refers to the signal ratio)
In short: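 Beta-lactamase reporter cells (p53RE-bla) treated with compounds for 16 h at 37 C; FRET substrate, 2 h, room temperature; fluorescence intensity.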

[19] = cAMP Responsive Elements (CRE) small molecule agonists, cell-based qHTS assay (AID 1963590)
In short: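 Quantitative HTS for CRE agonists: HEK 293T CRE-bla cells, overnight plating, 3 h compound incubation at 37 C/5% CO2, then 2 h room-temperature LiveBLAzer B/G FRET substrate loading.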

[20] = molecular target: Beta-2 adrenergic receptor (Homo sapiens) (UniProt P07550); assay: Adrenergic beta2 receptor (ADRB2) small molecule agonists, cell-based qHTS assay (AID 1963593);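 also: CHO cells stably overexpressing human ADRB2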
In short: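 CHO cells stably over-expressing ADRB2 were plated overnight at 37C, then dosed with compounds plus a stimulation mix containing 100uM IBMX and 25uM Ro-20-1724 for 0.5hr at room temperature. cAMP was measured by HTRF competition, 1hr.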

Sequence of D(2) dopamine receptor (Homo sapiens) (P14416 whole entry, looked up): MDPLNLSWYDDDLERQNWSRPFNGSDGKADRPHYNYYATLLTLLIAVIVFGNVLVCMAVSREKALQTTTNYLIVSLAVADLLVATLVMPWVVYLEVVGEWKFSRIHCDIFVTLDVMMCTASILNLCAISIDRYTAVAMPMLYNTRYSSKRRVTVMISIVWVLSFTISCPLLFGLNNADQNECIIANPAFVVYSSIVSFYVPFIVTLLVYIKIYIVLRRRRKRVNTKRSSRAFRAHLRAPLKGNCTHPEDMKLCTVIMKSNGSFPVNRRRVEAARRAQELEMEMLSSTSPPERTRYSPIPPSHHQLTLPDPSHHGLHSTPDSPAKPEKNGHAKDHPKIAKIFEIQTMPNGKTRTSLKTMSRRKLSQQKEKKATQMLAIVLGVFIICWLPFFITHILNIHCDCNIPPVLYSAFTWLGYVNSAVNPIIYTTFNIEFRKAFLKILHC
Sequence of 5-hydroxytryptamine receptor 2A (Homo sapiens) (P28223 whole entry, looked up): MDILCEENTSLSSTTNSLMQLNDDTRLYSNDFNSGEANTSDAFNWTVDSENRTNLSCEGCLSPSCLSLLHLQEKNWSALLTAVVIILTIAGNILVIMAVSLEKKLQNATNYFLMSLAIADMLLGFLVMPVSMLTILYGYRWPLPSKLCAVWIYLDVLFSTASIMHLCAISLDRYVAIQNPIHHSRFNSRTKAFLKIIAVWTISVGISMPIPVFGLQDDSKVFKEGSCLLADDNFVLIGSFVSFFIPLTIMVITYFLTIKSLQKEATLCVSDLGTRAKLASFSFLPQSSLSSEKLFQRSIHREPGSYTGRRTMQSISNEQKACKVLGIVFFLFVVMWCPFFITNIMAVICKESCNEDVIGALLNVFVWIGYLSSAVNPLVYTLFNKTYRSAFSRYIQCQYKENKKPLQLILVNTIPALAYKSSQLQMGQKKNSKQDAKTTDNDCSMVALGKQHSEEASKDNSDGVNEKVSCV
Sequence of Gonadotropin-releasing hormone receptor (Homo sapiens) (P30968 whole entry, looked up): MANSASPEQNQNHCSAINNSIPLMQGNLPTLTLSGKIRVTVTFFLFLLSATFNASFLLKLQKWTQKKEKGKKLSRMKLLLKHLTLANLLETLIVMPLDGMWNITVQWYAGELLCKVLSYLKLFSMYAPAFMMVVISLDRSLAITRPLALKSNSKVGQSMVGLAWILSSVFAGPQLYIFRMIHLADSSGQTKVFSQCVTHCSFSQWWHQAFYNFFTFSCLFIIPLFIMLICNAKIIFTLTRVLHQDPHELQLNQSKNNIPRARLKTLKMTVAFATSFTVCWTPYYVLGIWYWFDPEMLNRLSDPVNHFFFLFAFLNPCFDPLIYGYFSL
Sequence of Muscarinic acetylcholine receptor M1 (Homo sapiens) (P11229 whole entry, looked up): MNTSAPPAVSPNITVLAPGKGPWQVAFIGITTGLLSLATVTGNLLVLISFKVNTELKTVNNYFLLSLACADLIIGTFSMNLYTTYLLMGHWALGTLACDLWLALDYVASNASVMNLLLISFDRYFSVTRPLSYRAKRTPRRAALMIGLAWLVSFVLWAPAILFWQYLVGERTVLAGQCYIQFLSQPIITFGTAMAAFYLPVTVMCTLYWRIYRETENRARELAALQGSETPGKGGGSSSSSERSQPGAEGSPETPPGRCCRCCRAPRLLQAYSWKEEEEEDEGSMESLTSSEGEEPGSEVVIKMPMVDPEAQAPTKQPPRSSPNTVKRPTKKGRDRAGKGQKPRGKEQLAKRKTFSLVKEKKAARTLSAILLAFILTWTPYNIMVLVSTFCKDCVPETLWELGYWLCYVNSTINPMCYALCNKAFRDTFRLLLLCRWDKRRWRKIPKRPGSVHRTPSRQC
Sequence of Beta-2 adrenergic receptor (Homo sapiens) (P07550 whole entry, looked up): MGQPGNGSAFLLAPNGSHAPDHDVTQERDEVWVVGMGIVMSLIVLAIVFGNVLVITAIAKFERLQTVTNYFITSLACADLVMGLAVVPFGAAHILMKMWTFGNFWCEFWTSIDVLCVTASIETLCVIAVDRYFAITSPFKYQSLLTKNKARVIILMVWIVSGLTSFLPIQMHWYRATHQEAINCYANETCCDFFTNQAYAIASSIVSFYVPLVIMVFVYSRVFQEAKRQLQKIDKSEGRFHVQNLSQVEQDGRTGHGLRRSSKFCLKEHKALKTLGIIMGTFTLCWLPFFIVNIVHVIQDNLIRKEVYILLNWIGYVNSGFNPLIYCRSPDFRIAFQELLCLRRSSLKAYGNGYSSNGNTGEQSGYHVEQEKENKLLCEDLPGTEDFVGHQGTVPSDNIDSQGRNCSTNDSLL

Row | SMILES | Potency [1] | Potency [2] | Potency [3] | Potency [4] | Potency [5] | Potency [6] | Potency [7] | Potency [8] | Potency [9] | Potency [10] | Potency [11] | Potency [12] | Potency [13] | Potency [14] | Potency [15] | Potency [16] | Potency [17] | Potency [18] | Potency [19] | Potency [20]
1 | CC(=O)Nc1ccc(C(=O)CCl)cc1 | inactive and 27.3 µM (active) | 54.8 µM (active) and 9.69 µM (active) | inactive | inactive | inactive | inactive | inactive | inactive | inactive | inactive | inactive | inactive | inactive | inactive | inactive | inactive | inactive |  |  | 
2 | CN(C)CCN(Cc1cccs1)c1ccccn1 | inactive | inactive | inactive | inactive | inactive | inactive | inactive | inactive |  |  |  |  |  | inactive | inactive |  | inactive | inactive | inactive | inactive
3 | Oc1c(Cl)cc(Cl)c(Cl)c1Cl | inactive | inactive | inactive | inactive | inactive |  | inactive | inactive | inactive | inactive | inactive | inactive | inactive | inactive |  | inactive | inactive |  |  | 
4 | O=C(O)c1cccc(C(=O)O)c1 | inactive | inactive | inactive | inactive |  |  | inactive | inactive | inactive | inactive | inactive | inactive |  |  | inactive | inactive | inactive |  | inactive | inactive
5 | OCc1cccnc1 | inactive | inactive | inactive | inactive |  |  | inactive | inactive | inactive | inactive | inactive | inactive | inactive | inactive | inactive | inactive | inactive |  | inactive | inactive
6 | OC(CCl)CCl | inactive | inactive |  | inactive | inactive | inactive | inactive | inactive | inactive | inactive | inactive | inactive | inactive | inactive | inactive | inactive | inactive | inactive | inactive | 
7 | O=C(O)c1ccc(O)cc1 | inactive | inactive |  | inactive | inactive | inactive | inactive | inactive | inactive | inactive | inactive | inactive | inactive | inactive | inactive | inactive | inactive | inactive | inactive | inactive
8 | CC(=O)Nc1ccc(C(=O)O)cc1 | inactive | inactive | inactive | inactive | inactive | inactive | inactive |  | inactive | inactive | inactive | inactive |  | inactive | inactive | inactive | inactive | inactive | inactive | inactive
9 | OC[C@@H](O)[C@@H](O)[C@H](O)[C@H](O)CO | inactive | inactive | inactive | inactive | inactive | inactive | inactive |  | inactive |  |  |  |  | inactive | inactive | inactive |  | inactive | inactive | inactive
10 | CCCCCCC(=O)O | inactive | inactive |  | inactive | inactive | inactive | inactive | inactive | inactive | inactive | inactive | inactive | inactive | inactive | inactive | inactive | inactive | inactive | inactive | inactive
11 | CCNc1cccc(C)c1 | inactive | inactive | inactive | inactive | inactive |  | inactive | inactive | inactive | inactive | inactive | inactive | inactive | inactive | inactive | inactive | inactive | inactive | inactive | inactive
12 | CCCCCCCC(=O)OCC(COC(=O)CCCCCCC)OC(=O)CCCCCCC | inactive | inactive | inactive | inactive | inactive | inactive | inactive |  | inactive | inactive | inactive |  |  | inactive | inactive | inactive | inactive | inactive |  | inactive
13 | CC1(C)[C@@H]2CC[C@@]1(C)C(=O)C2 | inactive | inactive | inactive | inactive | inactive |  | inactive | inactive | inactive |  |  |  |  | inactive | inactive | inactive |  | inactive | inactive | 
14 | O=C(O)c1cc(C(=O)O)cc(S(=O)(=O)O)c1 | inactive | inactive | inactive | inactive |  |  | inactive | inactive | inactive | inactive | inactive | inactive | inactive | inactive | inactive | inactive | inactive |  |  | inactive
15 | CCCC(=O)O | inactive | inactive | inactive | inactive |  |  | inactive | inactive | inactive | inactive | inactive | inactive | inactive | inactive | inactive | inactive |  |  | inactive | inactive
16 | Cc1cc(CC(=O)O)n(C)c1C(=O)c1ccc(Cl)cc1 | inactive | inactive | inactive |  | inactive | inactive | inactive | inactive | inactive | inactive | inactive | inactive | inactive |  | inactive | inactive | inactive | inactive |  | 
17 | C#CCN(C)Cc1ccccc1 | inactive | inactive |  | inactive | inactive | inactive | inactive | inactive | inactive | inactive | inactive | inactive | inactive | inactive | inactive |  | inactive | inactive | inactive | inactive
